# Data reported in PubChem BioAssay (Tox21).
# Records with an inconclusive call do not appear. Calls of active or inactive are those of the source. Calls follow the shape of the dose curve; as a rule, active = well fitted inhibition curve with a large enough effect in the repeat runs; inconclusive = weak or mixed curves, or effect the other way; inactive = no such curve, though single readings can be large or run the other way.
# Target: Androgen receptor (Homo sapiens) (UniProt P10275)
# Assay: qHTS assay to identify small molecule antagonists of the androgen receptor (AR) signaling pathway using the MDA cell line (AID 743042; also: nearly all actives have a fitted effect of over 55% in size)
# Conditions: MDA-kb2 AR-luc, MMTV luciferase, R1881 antagonist, 16 h; series mostly up to 70.3 µM
# Text: U.S. Tox21 Program National Center for Advancing Translational Sciences [NCATS] NIH Chemical Genomics Center [NCGC] U.S. Environmental Protection Agency [EPA] National Institutes of Environmental Health Sciences [NIEHS] National Toxicology Program [NTP] U.S. Food and Drug Administration [FDA] Tox21 Assay Overview: Androgen receptor (AR), a nuclear hormone receptor, plays a critical role in AR-dependent prostate cancer and other androgen related diseases. Endocrine disrupting chemicals (EDCs) and their interactions with steroid hormone receptors like AR may cause disruption of normal endocrine function as well as interfere with metabolic homeostasis, reproduction, developmental and behavioral functions. To identify the compounds that inhibit AR signaling, MDA-kb2 AR-luc cell line (from ATCC, deposited by Wilson et al.) was used to screen the Tox21 10K compound library. MDA-kb2 AR-luc cell line is human breast carcinoma cell line that was stably transfected with a luciferase reporter gene under control of the MMTV promoter containing response elements for both androgen receptor (AR) and glucocorticoid receptor (GR).
# Tox21 Assay Protocol Summary: MDA-kb2 cells were dispensed at 3,000 cells/4 uL/well of culture medium into white wall/solid-bottom 1536-well plates using a Multidrop Combi (ThermoFisher Scientific, Waltham, MA) dispenser. After the assay plates were incubated at a 37C and 0% CO2 for 5 hr, 23 nL of compounds dissolved in DMSO, positive controls or DMSO only was transferred to the assay plate by a Pintool station (Kalypsys, San Diego, CA), followed by addition of 1 uL of agonist (R1881) in culture medium using a Bioraptr Flying Reagent Dispenser (FRD) workstation (Beckman Coulter, Indianapolis, IN, USA). The plates were incubated at a 37C and 0% CO2 for 16 h. After 15.5 h incubation, 1uL of CellTiter-Fluor reagent (Promega, Madison, WI) was added using a Bioraptr FRD to each plate for measuring cytotoxicity. The fluorescence intensity was quantified on a ViewLux plate reader (PerkinElmer, Shelton, CT) following 30 min incubation at 37C and 0% CO2. For measuring luciferase reporter gene activity, 4 uL of ONE-Glo reagent (Promega) was added to each plate using a Bioraptr FRD and luminescence was quantified on a ViewLux (PerkinElmer) plate reader after 30 min incubation at room temperature.
# Sequence of Androgen receptor (Homo sapiens) (P10275 whole entry, looked up): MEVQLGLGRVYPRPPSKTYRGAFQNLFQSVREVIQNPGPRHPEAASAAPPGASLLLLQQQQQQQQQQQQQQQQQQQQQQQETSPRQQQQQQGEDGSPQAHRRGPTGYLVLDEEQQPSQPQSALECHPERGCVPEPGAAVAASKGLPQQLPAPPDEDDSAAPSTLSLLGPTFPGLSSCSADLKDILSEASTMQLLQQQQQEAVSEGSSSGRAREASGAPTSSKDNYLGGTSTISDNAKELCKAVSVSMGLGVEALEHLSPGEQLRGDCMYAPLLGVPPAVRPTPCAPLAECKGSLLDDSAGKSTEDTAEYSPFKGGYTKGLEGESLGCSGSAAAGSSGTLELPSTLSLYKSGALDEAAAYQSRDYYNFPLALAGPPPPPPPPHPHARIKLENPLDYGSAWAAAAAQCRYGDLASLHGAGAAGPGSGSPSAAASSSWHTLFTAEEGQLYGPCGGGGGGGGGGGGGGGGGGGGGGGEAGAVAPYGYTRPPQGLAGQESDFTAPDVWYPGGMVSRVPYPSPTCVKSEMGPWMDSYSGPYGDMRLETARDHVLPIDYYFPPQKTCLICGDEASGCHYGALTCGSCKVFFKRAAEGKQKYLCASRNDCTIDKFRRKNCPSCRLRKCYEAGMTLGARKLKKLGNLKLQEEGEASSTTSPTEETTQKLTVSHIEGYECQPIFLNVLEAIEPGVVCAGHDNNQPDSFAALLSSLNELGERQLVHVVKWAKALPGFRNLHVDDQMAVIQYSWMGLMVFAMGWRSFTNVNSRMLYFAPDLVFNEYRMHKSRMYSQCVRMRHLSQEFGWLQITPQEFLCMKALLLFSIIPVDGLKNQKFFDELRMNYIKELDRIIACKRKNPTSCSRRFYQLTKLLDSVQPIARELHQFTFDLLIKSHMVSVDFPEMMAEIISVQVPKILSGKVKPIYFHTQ
row,Compound,outcome
1,COCCOC[C@H](CC1(C(=O)NC2CCC(C(=O)O)CC2)CCCC1)C(=O)Oc1ccc2c(c1)CCC2 (stereo not given in full),inactive
2,NS(=O)(=O)Cc1noc2ccccc12,inactive
3,CC(C)(C)c1ccc(-c2ccc(C(C)(C)C)cc2)cc1,inactive
4,Cc1ccc(C(=O)c2ccccc2)cc1,inactive
5,CC(C)C1CCC(O)CC1 (stereo not given),inactive
6,CC(C)NNC(=O)c1ccncc1,inactive
7,CCCOC(=O)CC,inactive
8,CCCCS(=O)(=O)N[C@@H](Cc1ccc(OCCCCC2CCNCC2)cc1)C(=O)O,inactive
9,COC(=O)C1=C(C)NC(C)=C(C(=O)OC(C)C)C1c1cccc2nonc12 (stereo not given),inactive
10,CCCCCCCC1CCCC1=O (stereo not given),inactive
11,CCN(Cc1ccccc1)c1ccccc1,inactive
12,Cc1ccc(C(=O)c2ccc(CC(=O)O)n2C)cc1,inactive
13,CCOC(=O)COc1cc(-n2ncc(C(F)(F)F)c(C)c2=O)c(F)cc1Cl,inactive
14,O=S(=O)(O)c1cc(O)c(O)c(S(=O)(=O)O)c1,inactive
15,CCCCCC(C)N (stereo not given),inactive
16,Nc1c2c(nc3c1CCC3)CCCC2,inactive
17,CC(=O)N[C@H]1[C@H]([C@H](O)[C@H](O)CO)OC(C(=O)O)=C[C@@H]1N=C(N)N,inactive
18,CO[C@@]1(NC(=O)CSC[C@@H](N)C(=O)O)C(=O)N2C(C(=O)O)=C(CSc3nnnn3C)CS[C@@H]21,inactive

row,Compound,outcome
1,C=C[Si](OC(C)=O)(OC(C)=O)OC(C)=O,inactive
2,CC1(C)OC[C@@H](COC(=O)CCc2ccc(OC[C@@H](O)CNCCNC(=O)N3CCOCC3)cc2)O1,inactive
3,O=S(=O)(O)c1cccc(S(=O)(=O)O)c1,inactive
4,CC[N+](CC)(CC)CCOc1cccc(OCC[N+](CC)(CC)CC)c1OCC[N+](CC)(CC)CC,inactive
5,C[C@@H]1C[C@H]2[C@@H]3C[C@H](F)C4=CC(=O)C(Cl)=C[C@]4(C)[C@@]3(F)[C@@H](O)C[C@]2(C)[C@@]1(O)C(=O)CO,inactive
6,CCCCOCCOC(=O)COc1cc(Cl)c(Cl)cc1Cl,inactive
7,CCCCCCCCCC[N+](C)(C)[O-],inactive
8,O=C(O)CCSCCC(=O)O,inactive
9,CC1=NN(c2cccc(S(=O)(=O)O)c2)C(=O)C1,inactive
10,CC1CCC(CO)CC1 (stereo not given),inactive
11,COC(=O)Nc1ccc(Cl)c(Cl)c1,inactive
12,Cc1nc2ccc(CN(C)c3ccc(C(=O)N[C@@H](CCC(=O)O)C(=O)O)s3)cc2c(=O)[nH]1,inactive
13,CC(=O)N1C[C@H](O)C[C@H]1C(=O)O,inactive
14,O=C(O)Cc1csc(-c2ccc(Cl)cc2)n1,inactive
15,CC(=O)O[C@@]12CO[C@@H]1C[C@H](O)[C@@]1(C)C(=O)[C@H](O)C3=C(C)[C@@H](OC(=O)[C@H](O)[C@@H](NC(=O)OC(C)(C)C)c4ccccc4)C[C@@](O)([C@@H](OC(=O)c4ccccc4)[C@H]21)C3(C)C,inactive
16,Cc1ccc(-c2ncc(Cl)cc2-c2ccc(S(C)(=O)=O)cc2)cn1,inactive
17,CNC(=O)Nc1ccc(Cl)c(Cl)c1,inactive
